Results with a measured potency or affinity are listed apart. The source made the active and inactive calls.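 How the source made its calls: active means fitted half-maximal dose no more than twice the top valid tested dose, for compounds that lower signal; inconclusive means fit invalid, or curve flat with activity between -70 and -30; inactive means potency past limit, curve flat within ±30, or signal increasing.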

NAD-dependent protein deacylase sirtuin-5, mitochondrial (Homo sapiens), sequence (Q9NXA8 whole entry, looked up): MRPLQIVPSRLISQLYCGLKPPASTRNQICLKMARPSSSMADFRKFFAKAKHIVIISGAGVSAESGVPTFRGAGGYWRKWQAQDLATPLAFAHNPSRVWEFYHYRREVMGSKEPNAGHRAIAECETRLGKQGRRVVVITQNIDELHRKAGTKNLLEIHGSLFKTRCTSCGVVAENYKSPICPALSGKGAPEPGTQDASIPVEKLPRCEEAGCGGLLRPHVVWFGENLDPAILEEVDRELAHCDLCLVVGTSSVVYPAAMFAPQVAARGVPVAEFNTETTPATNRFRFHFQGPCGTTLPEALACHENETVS

The test addresses NAD-dependent protein deacylase sirtuin-5, mitochondrial (Homo sapiens) (UniProt Q9NXA8). As to the kind of experiment: SIRT5 deacylase inhibitors, dose response, biochemical, fluorescence imaging, cherry-pick, set 6 (AID 720597).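 Further: lower AMC signal can also come from blocking the trypsin step.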 The conditions noted are these: Purified SirT5, succinyl-peptide-AMC/trypsin fluorescence; series mostly up to 15 µM.
Turning to `C[C@H](CO)N1C[C@H](C)[C@@H](CN(C)Cc2ccncc2)Oc2ncc(C#CCN(C)C)cc2C1=O`, the compound was classed as inactive.
For the compound `C[C@@H]1CN([C@H](C)CO)C(=O)c2cc(NS(=O)(=O)c3ccc(Cl)cc3)ccc2O[C@@H](C)CCCCO[C@@H]1CN(C)Cc1ccccc1`, the call was inactive.
In the case of `CC(C)NC(=O)N1[C@H](CN(C)C(=O)c2ccccc2)[C@@H](c2ccccc2)[C@@H]1CO`, the compound was classed as inactive.
In the case of `COCC(=O)Nc1ccc2c(c1)[C@@H]1C[C@@H](CC(=O)NCc3ccccc3OC)O[C@@H](CO)[C@@H]1O2` it was “inactive”.
Consider `O=S(=O)(c1ccc(F)cc1)N1CCCCN2[C@@H](CO)[C@H](c3ccc(-c4ccccc4F)cc3)[C@@H]2C1`, for which the compound was called inactive.
`O=C(CN1CCOCC1)NCC[C@H]1CC[C@@H](NS(=O)(=O)c2ccc(Cl)cc2)[C@@H](CO)O1`: the result was inactive.
Turning to `Cc1ccc(S(=O)(=O)N[C@@H]2C=C[C@H](CC(=O)N3CCN(c4ccccc4)CC3)O[C@@H]2CO)cc1`, the compound was classed as inactive.
Turning to `COc1ccc(NC(=O)N(C)C[C@H]2Oc3cc(C#CCC(C)C)ccc3S(=O)(=O)N([C@@H](C)CO)C[C@H]2C)cc1`, the outcome was inactive.
Turning to `C[C@@H]1CN([C@H](C)CO)C(=O)Cc2cc(NS(=O)(=O)c3ccc(F)cc3)ccc2O[C@H]1CN(C)Cc1ccc(C(F)(F)F)cc1`, the result was inactive.
In the case of `CCCNC(=O)N1CC2(C1)[C@H](c1ccccc1)[C@H](CO)N2Cc1cccc(F)c1` it was “inactive”; in that of `C[C@@H]1CN([C@@H](C)CO)C(=O)c2cc(NC(=O)CCN3CCOCC3)ccc2O[C@H]1CN(C)Cc1ccc(C(F)(F)F)cc1`, “inactive”; in that of `C[C@H]1CN([C@@H](C)CO)C(=O)c2c(c3ccccc3n2C)-c2ccccc2CO[C@@H]1CN(C)Cc1ccc2c(c1)OCO2`, “inactive”.
With `C[C@@H]1CN([C@@H](C)CO)C(=O)Cc2cc(NC(=O)Nc3ccc(F)cc3)ccc2O[C@@H]1CN(C)C` the entry was “inactive”; with `C[C@@H]1CN([C@@H](C)CO)C(=O)c2cc(NS(=O)(=O)c3ccccc3)ccc2O[C@@H]1CN(C)Cc1ccc(Oc2ccccc2)cc1`, “inactive”; with `COc1ccc(NC(=O)N(C)C[C@@H]2Oc3ccc(NS(=O)(=O)c4ccc(F)cc4)cc3C(=O)N([C@@H](C)CO)C[C@H]2C)cc1`, “inactive”.
With `C[C@@H]1CN([C@@H](C)CO)C(=O)c2cc(NC(=O)Cc3cn(C)c4ccccc34)ccc2O[C@@H]1CN(C)Cc1ccc(Oc2ccccc2)cc1` the entry was “inactive”; with `Cc1ccc(-c2cnc3c(c2)C(=O)N([C@H](C)CO)C[C@H](C)[C@@H](CN(C)Cc2ccccc2F)O3)cc1`, “inactive”; with `O=C(NC1CCCC1)[C@H]1[C@H](CO)[C@H]2Cn3c(ccc(-c4ccncc4)c3=O)[C@H]2N1CCc1ccccc1`, “inactive”.
Regarding `C[C@@H]1CCCCO[C@H](CN(C)S(=O)(=O)c2ccc(Cl)cc2)[C@H](C)CN([C@@H](C)CO)C(=O)c2cc(NS(=O)(=O)c3ccc(F)cc3)ccc2O1`, the call was inactive.
With `COc1ccc(C#Cc2ccc([C@@H]3[C@@H](CO)N4C(=O)CN(C(=O)c5cccnc5)C[C@@H]34)cc2)cc1` the entry was “inactive”.
In the case of `CCCC(=O)Nc1ccc2c(c1)OC[C@@H](C)N(Cc1ccccc1)C[C@H](C)[C@H](OC)CN(C)C2=O` it was “inactive”; in that of `Cc1noc(C)c1NC(=O)Nc1cccc2c1O[C@H](CN(C)Cc1ccc(Oc3ccccc3)cc1)[C@H](C)CN([C@H](C)CO)C2=O`, “inactive”; in that of `O=S(=O)(c1ccc(F)cc1)N1CCCCN2[C@H](CO)[C@H](c3ccc(C#CC4CCCC4)cc3)[C@H]2C1`, “inactive”.
In the case of `O=C(c1ccc2c(c1)OCO2)N1CC(=O)N2[C@H](CO)[C@H](c3ccc(C#CCC4CCCC4)cc3)[C@@H]2C1` it was “inactive”; in that of `C[C@H]1CN([C@@H](C)CO)S(=O)(=O)c2ccc(/C=C/c3ccccc3)cc2O[C@@H]1CN(C)C(=O)NC1CCCCC1`, “inactive”.
As for `O=C(N[C@@H]1CC[C@H](CCNS(=O)(=O)c2ccccc2)O[C@H]1CO)c1cnccn1`, the result was inactive.
In the case of `C[C@@H]1CN([C@@H](C)CO)S(=O)(=O)c2ccc(C3=CCCCC3)cc2O[C@@H]1CN(C)S(=O)(=O)c1ccc(F)cc1` it was “inactive”; in that of `C[C@@H]1CN([C@H](C)CO)C(=O)c2cc(NC(=O)CCCCCC(=O)Nc3ccccc3N)ccc2O[C@@H]1CN(C)Cc1ccc(Cl)c(Cl)c1`, “inactive”; in that of `Cc1ccc(S(=O)(=O)N(C)C[C@@H]2OCCCC[C@@H](C)Oc3ccc(NS(=O)(=O)c4ccc(F)cc4)cc3C(=O)N([C@H](C)CO)C[C@H]2C)cc1`, “inactive”.

(Values after PubChem BioAssay AID720597 (Broad Institute, 2013).)
